Common to all, as to assay: Primary Screen for Target Class Profiling of Small Molecule Inhibitors of Methyltransferases
Experiment [1] has as its target Catechol O-methyltransferase (Homo sapiens) (UniProt P21964). The conditions noted are these: purified enzyme, MTase-Glo SAH luminescence; activity change, negative = inhibition: at 40 µM, stronger effect = lower value; outcome: 40 uM. Put shortly:
(§1)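 Each enzyme was assayed with SAM and its substrate. SAH formation detected by MTase-Glo luminescence; single-point 40 uM screen[…].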

The target of experiment [2] is Glycine N-methyltransferase (Homo sapiens) (UniProt Q14749). The conditions noted are these: purified enzyme, MTase-Glo SAH luminescence; measured here: GNMT inhibition; at 40 µM; stronger effect = lower value. The procedure, abridged:
as §1

Experiment [3] has as its target Guanidinoacetate N-methyltransferase (Homo sapiens) (UniProt Q14353). As to conditions: purified enzyme, MTase-Glo SAH luminescence; measured here: GAMT inhibition; at 40 µM; stronger effect = lower value. Put shortly: as §1
Experiment [4] addresses Histamine N-methyltransferase (Homo sapiens) (UniProt P50135). The conditions noted are these: purified enzyme, MTase-Glo SAH luminescence; measured here: HNMT inhibition; at 40 µM; stronger effect = lower value. The procedure, abridged:
as §1

Experiment [5] concerns the target Nicotinamide N-methyltransferase (Homo sapiens) (UniProt P40261). As to conditions: purified enzyme, MTase-Glo SAH luminescence; measured here: NNMT inhibition; at 40 µM; stronger effect = lower value. The procedure, abridged: as §1
The target in experiment [6] is Phenylethanolamine N-methyltransferase (Homo sapiens) (UniProt P11086). The conditions noted are these: purified enzyme, MTase-Glo SAH luminescence; measured here: PNMT inhibition; at 40 µM; stronger effect = lower value. The procedure, abridged: as §1

Out of some 25,000 compounds screened, about 970 (3.9%) were called active. Inconclusive results (about 8%) are left out. No rule for the calls is given here. This excerpt belongs to a sample that is enriched for actives.
% is scaled to controls: 0 for no effect and ±100 for the full control effect.

Sequence of Phenylethanolamine N-methyltransferase (Homo sapiens) (P11086 whole entry, looked up): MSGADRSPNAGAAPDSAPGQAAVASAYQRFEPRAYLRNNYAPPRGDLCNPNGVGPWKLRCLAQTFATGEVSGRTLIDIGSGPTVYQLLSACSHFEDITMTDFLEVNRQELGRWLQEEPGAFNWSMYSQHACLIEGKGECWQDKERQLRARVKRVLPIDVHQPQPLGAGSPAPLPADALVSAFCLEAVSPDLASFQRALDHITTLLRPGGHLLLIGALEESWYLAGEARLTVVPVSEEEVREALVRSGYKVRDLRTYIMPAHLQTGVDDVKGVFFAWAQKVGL
Sequence of Glycine N-methyltransferase (Homo sapiens) (Q14749 whole entry, looked up): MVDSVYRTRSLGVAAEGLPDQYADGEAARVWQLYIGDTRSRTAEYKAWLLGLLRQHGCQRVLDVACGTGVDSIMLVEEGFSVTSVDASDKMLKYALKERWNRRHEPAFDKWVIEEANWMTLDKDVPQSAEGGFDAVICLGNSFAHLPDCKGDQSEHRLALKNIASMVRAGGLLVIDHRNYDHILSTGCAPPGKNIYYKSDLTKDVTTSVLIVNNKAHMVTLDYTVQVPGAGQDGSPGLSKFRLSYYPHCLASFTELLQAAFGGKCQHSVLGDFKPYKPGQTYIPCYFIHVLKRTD
Sequence of Histamine N-methyltransferase (Homo sapiens) (P50135 whole entry, looked up): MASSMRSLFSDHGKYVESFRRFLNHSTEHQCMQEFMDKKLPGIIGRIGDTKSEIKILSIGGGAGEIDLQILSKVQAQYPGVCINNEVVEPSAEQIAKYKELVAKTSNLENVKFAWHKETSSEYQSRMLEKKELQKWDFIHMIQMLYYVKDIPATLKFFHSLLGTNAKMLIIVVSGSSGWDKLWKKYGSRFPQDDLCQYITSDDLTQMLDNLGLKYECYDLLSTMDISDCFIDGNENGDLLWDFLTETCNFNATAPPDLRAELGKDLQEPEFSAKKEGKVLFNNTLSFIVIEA
Sequence of Catechol O-methyltransferase (Homo sapiens) (P21964 whole entry, looked up): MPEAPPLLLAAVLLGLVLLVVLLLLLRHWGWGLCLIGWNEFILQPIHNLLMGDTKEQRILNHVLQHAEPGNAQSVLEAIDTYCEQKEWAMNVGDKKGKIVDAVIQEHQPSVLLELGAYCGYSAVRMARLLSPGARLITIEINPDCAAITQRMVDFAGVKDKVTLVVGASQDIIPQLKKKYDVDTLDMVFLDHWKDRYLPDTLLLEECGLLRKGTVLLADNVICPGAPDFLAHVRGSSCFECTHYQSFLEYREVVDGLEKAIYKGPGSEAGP
Sequence of Nicotinamide N-methyltransferase (Homo sapiens) (P40261 whole entry, looked up): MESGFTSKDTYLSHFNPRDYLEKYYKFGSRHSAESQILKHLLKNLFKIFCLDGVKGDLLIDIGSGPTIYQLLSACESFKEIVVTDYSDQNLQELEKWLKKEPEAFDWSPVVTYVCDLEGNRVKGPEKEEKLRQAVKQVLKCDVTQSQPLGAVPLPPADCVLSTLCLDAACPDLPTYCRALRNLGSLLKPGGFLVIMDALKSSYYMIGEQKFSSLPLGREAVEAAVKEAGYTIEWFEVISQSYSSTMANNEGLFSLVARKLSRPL

For the molecule `COc1cc(NC(=O)Nc2cccc(CNC(=O)O[C@H]3CCOC3)c2)ccc1-c1cnco1`, the activity change, negative = inhibition in experiment [1] was -2.73% (active); in experiment [2] it was -16.2%; in experiment [3], 1.61%; in experiment [4], -89.1%; in experiment [5] it was -22.8%; in experiment [6], -6.4%.

Consider `CC(C)CCn1c(=O)c2ccccc2n2c(CCC(=O)NCCc3ccccc3)nnc12`, for which the activity change, negative = inhibition in experiment [1] was 3.9% (inactive); in experiment [2], -7.17%; in experiment [3], 0%; in experiment [4], 6.82%; in experiment [5] it was -15%; in experiment [6], 0.405%.

On to `COc1ccc(CN2C(=O)c3cc4sccc4n3CC2(C)C(=O)NC2CCCCC2)cc1` (stereo not given), for which the activity change, negative = inhibition in experiment [1] was -1.71% (inactive); in experiment [2] it was -4.01%; in experiment [3] it was 4.64%; in experiment [4], 0.743%; in experiment [5], 0.231%; in experiment [6], -2.93%.

With `CCCCCCc1cc2c(-c3ccccc3)cc(=O)oc2cc1OCC(N)=O`, the activity change, negative = inhibition in experiment [1] was -7.58% (inactive); in experiment [2], -9.86%; in experiment [3], 1.37%; in experiment [4], -0.051%; in experiment [5], -9%; in experiment [6], -8.85%.

As to `CN(C)[C@@H]1C(=O)C(C(N)=O)=C(O)[C@@]2(O)C(=O)C3=C(O)c4c(O)ccc(Cl)c4[C@@H](O)[C@H]3C[C@@H]12`, the activity change, negative = inhibition is -74.5% (active) in experiment [1]; -24.2% in experiment [2]; 6.87% in experiment [3]; 3.22% in experiment [4]; -8.53% in experiment [5]; -5.78% in experiment [6].

Turning to `Cc1nc2c(c(NC3CC3)n1)CCN(C(=O)CCc1cccnc1)CC2`, the activity change, negative = inhibition in experiment [1] was -0.626% (inactive); in experiment [2], -3.41%; in experiment [3] it was -8.98%; in experiment [4] it was -2.51%; in experiment [5], -8.36%; in experiment [6], -4.07%.

Consider `CC1CC(O)/C=C/C(O)/C=C\C(=O)O1` (stereo not given), for which the activity change, negative = inhibition in experiment [1] is -1.4% (inactive); in experiment [2], 0.769%; in experiment [3], 10.1%; in experiment [4], 9.33%; in experiment [5], -2.16%; in experiment [6], 5.9%.

On to `Cn1nccc1C(=O)N1CCC(Cc2nc(C3CC3)n[nH]2)C1` (stereo not given), for which the activity change, negative = inhibition in experiment [1] was -2.8% (inactive); in experiment [2] it was -3.99%; in experiment [3], -1.84%; in experiment [4], -1.69%; in experiment [5] it was -5.4%; in experiment [6] it was -4.14%.

`Cc1ccc(N2C(=O)c3cc4sccc4n3CC2(C)C(=O)NC2CCCCC2C)cc1` (stereo not given): the activity change, negative = inhibition was -3.6% (inactive) in experiment [1]; -2.03% in experiment [2]; 1.51% in experiment [3]; -1.92% in experiment [4]; -1.16% in experiment [5]; -6.83% in experiment [6].

Take `CCOc1ccc(CNC(=O)c2cc3n(n2)CC(C)(C(=O)NCc2ccc(F)cc2)N(C)C3=O)cc1OC` (stereo not given): the activity change, negative = inhibition in experiment [1] is 1.84% (inactive); in experiment [2], 2.33%; in experiment [3] it was -5.76%; in experiment [4], -2.91%; in experiment [5] it was 3.94%; in experiment [6], 6.92%.

Consider `CCOCCCN1C(=O)c2cc3ccccc3n2CC1(C)C(=O)NCCC(C)C` (stereo not given), for which the activity change, negative = inhibition was 4% (inactive) in experiment [1]; 6.59% in experiment [2]; 4.89% in experiment [3]; 8.93% in experiment [4]; 10.6% in experiment [5]; 0.52% in experiment [6].

Take `CSc1cccc(CN(C)Cc2cc3n(n2)CCNC3)c1`: the activity change, negative = inhibition in experiment [1] was -0.225% (inactive); in experiment [2], -1.46%; in experiment [3], -2.55%; in experiment [4], -2.05%; in experiment [5], -2.62%; in experiment [6] it was -8.63%.

For `CCc1cccc(NC(=O)Cn2c(=O)oc3cc(S(=O)(=O)N4CCC(C)CC4)ccc32)c1`, the activity change, negative = inhibition was 0.729% (inactive) in experiment [1]; -4.13% in experiment [2]; 4.45% in experiment [3]; -8.18% in experiment [4]; -16.8% in experiment [5]; -14.1% in experiment [6].

For the molecule `Cc1cccc(-c2nnn3c2nc(N2CCC(C)CC2)c2ccccc23)c1`, the activity change, negative = inhibition in experiment [1] was -0.09% (inactive); in experiment [2] it was -5.45%; in experiment [3] it was 0.818%; in experiment [4] it was 1.53%; in experiment [5], -1.89%; in experiment [6] it was -5.11%.

As to `Cc1nn(-c2ccccc2)c2c1C(C)N(C1CCN(C(=O)NC3CCCC3)C1)C2=O` (stereo not given), the activity change, negative = inhibition in experiment [1] is -10.5% (inactive); in experiment [2], -9.42%; in experiment [3] it was -11.7%; in experiment [4] it was -6.3%; in experiment [5], -12.4%; in experiment [6] it was -12%.

Regarding `COc1ccc(NC(=O)c2ccc(-c3ccc(C(N)=O)cc3C)cc2)cc1N1CCN(C)CC1`, the activity change, negative = inhibition in experiment [1] is 0.282% (inactive); in experiment [2] it was -7.07%; in experiment [3], 2.94%; in experiment [4], -26%; in experiment [5], -29.8%; in experiment [6], -2.08%.

Regarding `COc1ccc(OC)c(CNC(=O)CCn2ccc3cc(S(=O)(=O)N4CCCCC4)ccc32)c1`, the activity change, negative = inhibition in experiment [1] is -2.28% (inactive); in experiment [2], -4.44%; in experiment [3], 0.679%; in experiment [4] it was -7.33%; in experiment [5] it was -15%; in experiment [6], -3.87%.

Consider `CCCS(=O)(=O)NCC1Cn2cccc2C(=O)N1CCOC` (stereo not given), for which the activity change, negative = inhibition in experiment [1] is 2.41% (inactive); in experiment [2], 0.792%; in experiment [3], -0.491%; in experiment [4], 0.026%; in experiment [5], -3.41%; in experiment [6] it was 0.672%.

Turning to `CCOC(=O)c1cc2n(n1)CC(C)(C(=O)NCc1ccc(F)cc1)N(Cc1ccccc1OC)C2=O` (stereo not given), the activity change, negative = inhibition was -3.88% (inactive) in experiment [1]; -3.75% in experiment [2]; 3.18% in experiment [3]; 0.898% in experiment [4]; -7.43% in experiment [5]; -5.73% in experiment [6].

Consider `Cc1cc2c(F)c(Oc3ncnn4cc(OCC(C)O)c(C)c34)ccc2[nH]1` (stereo not given), for which the activity change, negative = inhibition in experiment [1] is 3.68% (inactive); in experiment [2], 3.84%; in experiment [3], 9.85%; in experiment [4], 8.7%; in experiment [5], -17.3%; in experiment [6], -3.09%.

In the case of `O=C(/C=C/c1ccc(CN(CCO)CCc2c[nH]c3ccccc23)cc1)NO`, the activity change, negative = inhibition in experiment [1] was 19.6% (active); in experiment [2], -17.2%; in experiment [4], -68.8%; in experiment [5], -31%; in experiment [6] it was 12.3%.

`CCOC(=O)c1cc2n(n1)CC(C)(C(=O)NC1CCCC1)N(c1ccc(C)c(C)c1)C2=O` (stereo not given): the activity change, negative = inhibition in experiment [1] was 1.75% (inactive); in experiment [2] it was 4.07%; in experiment [3], 4.83%; in experiment [4] it was 3.71%; in experiment [5], 1.82%; in experiment [6], 2.03%.

For the molecule `COc1ccc(CN2C(=O)c3ccc(-c4ccco4)n3CC2(C)C(=O)NC2CCCCCC2)cc1` (stereo not given), the activity change, negative = inhibition in experiment [1] was -2.99% (inactive); in experiment [2], -14.7%; in experiment [3] it was 0.968%; in experiment [4], -7.66%; in experiment [5], -8.88%; in experiment [6] it was -4.52%.

As to `CC1(C=O)CC[C@]2(C(=O)O[C@@H]3O[C@H](CO)[C@@H](O)[C@H](O)[C@H]3O)CC[C@]3(C)C(=CCC4[C@@]5(C)C[C@H](O)[C@H](O[C@@H]6OC[C@@H](O)[C@H](O)[C@H]6O)[C@@](C)(CO)C5CC[C@]43C)C2C1` (stereo not given in full), the activity change, negative = inhibition in experiment [1] was -12.2% (inactive); in experiment [2], -0.721%; in experiment [3] it was -3.55%; in experiment [4], -5.71%; in experiment [5], -15.1%; in experiment [6], 2.58%.

As for `CCCCN1C(=O)c2cc(C(=O)NCc3cccc(OC)c3)nn2CC1(C)C(=O)NC1CCCC1` (stereo not given), the activity change, negative = inhibition in experiment [1] is 4.35% (inactive); in experiment [2], 5.79%; in experiment [3], 1.34%; in experiment [4], 1.56%; in experiment [5], 5.98%; in experiment [6], 5.6%.

Regarding `CCCn1c(=O)c2cc(Cl)ccc2n2c(SCC(=O)Nc3cccc(Cl)c3)nnc12`, the activity change, negative = inhibition in experiment [1] is -3.39% (inactive); in experiment [2], -7.66%; in experiment [3] it was -0.122%; in experiment [4], 1.87%; in experiment [5] it was -14%; in experiment [6], -4.95%.

(Values after PubChem BioAssay AID1745853 (National Center for Advancing Translational Sciences (NCATS), 2022).)
